Source: PubChem (University of Kansas High Throughput Screening Laboratory)
This is one part of a sample in which hits are shown more often than they occur.
Pf apPOL inh: Pf-apPOL DNA polymerase inhibition; Recombinant Pf-apPOL, molecular beacon fluorescence, 1.5 h; inhibition, % at 10 µM; hit rate 0.25% among 210,000
mHTT CaM bind: mHTT-calmodulin interaction abrogation. P42858. AlphaScreen His-mHTT/GST-CaM binding, luminescence. inhibition, % at 15 µM. hit rate 3.6% among 190,000
Target sequence (P42858 whole entry, looked up, change not shown): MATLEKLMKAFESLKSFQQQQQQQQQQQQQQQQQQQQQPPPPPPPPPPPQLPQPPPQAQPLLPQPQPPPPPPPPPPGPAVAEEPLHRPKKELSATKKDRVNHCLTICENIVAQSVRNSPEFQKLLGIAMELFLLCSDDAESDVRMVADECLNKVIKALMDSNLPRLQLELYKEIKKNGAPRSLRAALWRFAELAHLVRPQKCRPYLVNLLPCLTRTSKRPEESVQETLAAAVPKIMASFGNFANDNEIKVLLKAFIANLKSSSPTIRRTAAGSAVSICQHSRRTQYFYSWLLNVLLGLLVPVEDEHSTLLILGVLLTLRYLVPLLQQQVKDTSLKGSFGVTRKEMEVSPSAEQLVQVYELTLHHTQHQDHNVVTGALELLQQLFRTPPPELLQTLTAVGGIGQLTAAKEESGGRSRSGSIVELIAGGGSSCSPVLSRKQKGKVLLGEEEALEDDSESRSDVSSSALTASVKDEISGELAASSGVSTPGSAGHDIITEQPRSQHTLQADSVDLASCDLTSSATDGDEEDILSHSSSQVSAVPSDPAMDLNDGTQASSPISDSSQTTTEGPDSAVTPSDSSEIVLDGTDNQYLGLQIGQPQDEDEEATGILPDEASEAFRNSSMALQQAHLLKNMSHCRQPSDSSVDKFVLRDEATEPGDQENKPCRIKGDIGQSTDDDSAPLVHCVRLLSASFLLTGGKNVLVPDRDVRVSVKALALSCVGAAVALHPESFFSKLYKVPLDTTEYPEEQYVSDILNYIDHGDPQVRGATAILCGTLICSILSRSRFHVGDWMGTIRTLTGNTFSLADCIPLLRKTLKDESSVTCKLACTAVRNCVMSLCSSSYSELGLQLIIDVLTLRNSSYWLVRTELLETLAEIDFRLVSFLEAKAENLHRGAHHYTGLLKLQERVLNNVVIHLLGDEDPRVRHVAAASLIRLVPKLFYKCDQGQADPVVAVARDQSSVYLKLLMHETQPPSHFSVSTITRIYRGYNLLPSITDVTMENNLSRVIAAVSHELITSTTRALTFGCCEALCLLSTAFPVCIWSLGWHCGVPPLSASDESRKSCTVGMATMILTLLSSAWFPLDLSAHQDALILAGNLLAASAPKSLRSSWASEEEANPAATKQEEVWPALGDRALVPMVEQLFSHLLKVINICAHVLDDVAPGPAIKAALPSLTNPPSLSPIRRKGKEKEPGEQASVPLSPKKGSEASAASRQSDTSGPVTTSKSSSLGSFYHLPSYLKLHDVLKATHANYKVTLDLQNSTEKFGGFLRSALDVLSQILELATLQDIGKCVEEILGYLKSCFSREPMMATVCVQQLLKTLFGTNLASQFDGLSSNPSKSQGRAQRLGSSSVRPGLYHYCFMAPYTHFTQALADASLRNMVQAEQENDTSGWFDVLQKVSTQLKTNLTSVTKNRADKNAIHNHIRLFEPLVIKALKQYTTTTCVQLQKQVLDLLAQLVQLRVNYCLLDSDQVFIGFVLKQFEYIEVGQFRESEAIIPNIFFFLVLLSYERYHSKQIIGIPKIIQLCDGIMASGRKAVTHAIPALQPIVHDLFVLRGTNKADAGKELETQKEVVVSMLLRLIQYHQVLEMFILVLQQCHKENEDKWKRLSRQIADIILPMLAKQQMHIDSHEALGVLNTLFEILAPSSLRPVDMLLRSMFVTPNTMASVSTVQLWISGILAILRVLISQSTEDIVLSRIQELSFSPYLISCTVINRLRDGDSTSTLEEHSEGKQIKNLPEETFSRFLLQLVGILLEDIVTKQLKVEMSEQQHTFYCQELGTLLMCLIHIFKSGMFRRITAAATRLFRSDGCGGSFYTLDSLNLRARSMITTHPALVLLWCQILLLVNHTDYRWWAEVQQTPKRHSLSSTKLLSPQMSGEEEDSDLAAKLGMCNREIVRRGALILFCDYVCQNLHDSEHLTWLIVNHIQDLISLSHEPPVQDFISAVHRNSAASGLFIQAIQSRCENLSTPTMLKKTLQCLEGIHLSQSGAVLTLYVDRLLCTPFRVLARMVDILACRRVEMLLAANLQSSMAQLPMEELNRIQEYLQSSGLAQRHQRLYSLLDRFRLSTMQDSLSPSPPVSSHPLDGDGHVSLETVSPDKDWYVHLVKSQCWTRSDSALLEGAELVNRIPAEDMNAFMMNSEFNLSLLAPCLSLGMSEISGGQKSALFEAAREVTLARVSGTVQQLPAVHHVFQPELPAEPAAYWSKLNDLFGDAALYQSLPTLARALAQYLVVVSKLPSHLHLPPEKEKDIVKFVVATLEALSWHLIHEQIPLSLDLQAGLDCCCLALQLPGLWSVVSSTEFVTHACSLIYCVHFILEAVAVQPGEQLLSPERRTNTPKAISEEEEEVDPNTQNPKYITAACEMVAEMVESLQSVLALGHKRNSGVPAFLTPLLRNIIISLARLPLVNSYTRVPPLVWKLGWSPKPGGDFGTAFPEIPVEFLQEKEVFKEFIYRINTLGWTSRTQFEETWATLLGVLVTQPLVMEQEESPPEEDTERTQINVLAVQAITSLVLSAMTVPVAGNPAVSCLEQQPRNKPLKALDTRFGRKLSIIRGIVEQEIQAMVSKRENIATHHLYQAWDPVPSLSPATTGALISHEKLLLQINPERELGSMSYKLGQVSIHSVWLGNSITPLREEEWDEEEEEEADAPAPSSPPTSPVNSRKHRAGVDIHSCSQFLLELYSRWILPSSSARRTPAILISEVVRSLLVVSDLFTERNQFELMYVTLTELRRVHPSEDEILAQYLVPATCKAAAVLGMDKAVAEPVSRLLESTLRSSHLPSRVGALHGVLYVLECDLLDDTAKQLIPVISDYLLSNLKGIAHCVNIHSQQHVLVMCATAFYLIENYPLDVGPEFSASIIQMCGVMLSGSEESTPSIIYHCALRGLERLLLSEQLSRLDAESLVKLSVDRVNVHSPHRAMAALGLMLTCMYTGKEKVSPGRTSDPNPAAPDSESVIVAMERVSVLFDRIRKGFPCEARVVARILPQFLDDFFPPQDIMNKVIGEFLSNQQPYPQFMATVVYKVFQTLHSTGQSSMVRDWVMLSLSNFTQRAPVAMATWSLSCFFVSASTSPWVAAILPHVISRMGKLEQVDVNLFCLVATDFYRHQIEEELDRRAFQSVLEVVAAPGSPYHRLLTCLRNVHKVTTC
Numbers stand for hits; n = inactive; x = not tested or not shown; + = active, no number. No stated cut-off is given here; in the data, active means inhibition above about 50%; inactive means the rest.

SMILES	Pf apPOL inh	mHTT CaM bind
COc1ccc(N2C(=O)CC(NCc3ccco3)C2=O)cc1 (stereo not drawn)	n	n
CCN1c2cc(C)ccc2-n2cccc2C12CCN(C(=O)NCC1CCCO1)CC2 (stereo not drawn)	n	65
Cc1ccc(C2C3CN(Cc4ccccc4)CC=C3C(C(=O)O)=C(N)C2(C#N)C#N)o1 (stereo not drawn)	n	52
COc1ccc(Oc2cncnc2-c2ccc(OCc3ccccc3)cc2O)cc1	n	n
O=C(CN1CCCCC1c1nc(-c2cccc(F)c2)no1)NCc1cccs1 (stereo not drawn)	n	n
Cc1ccc(NC(=O)/C(C#N)=C/c2cc(C)n(-c3cccnc3)c2C)cc1C	n	52
COc1ccc(C2/C=C\CN(C(=O)C3CCCCC3)CC(=O)N2Cc2ccc(F)cc2)cc1 (stereo not drawn)	n	n
Cc1ccc(C2CC(c3cccc(Br)c3)Nc3nnnn32)cc1 (stereo not drawn)	n	n
CCOc1ccc(NC(=O)N2CCC3(CC2)Nc2cc(F)ccc2-n2cccc23)cc1	n	66
COC(=O)c1cccc(C(=O)N2CCN(c3cc(Cl)ccc3C)CC2)n1	n	96.8
O=C(OCc1cc(-c2ccco2)on1)c1c[nH]c2ccccc12	n	n
COc1ccc(-c2ccc(CN3C(CC(C)C)C(=O)N(Cc4cn(CC5CCCCC5)nn4)CCS3(=O)=O)cc2)cc1OC (stereo not drawn)	n	n
O=C(NC1CCC2(CC1)OCCO2)c1cc(S(=O)(=O)N2CCCC2)ccc1F	n	n
O=C(NC1CCCCC1)c1ccc(S(=O)(=O)N2CCCC2)cc1	n	n
COc1cccc(/C=C2/SC(N3CCN(C)CC3)=NC2=O)c1OC	n	n
O=C(c1ccc([N+](=O)[O-])cc1)N1CCN(Cc2c[nH]c3ccccc23)CC1	n	n
Cc1cc2ncn(S(C)(=O)=O)c2cc1C	n	n
COc1cc(-c2c(C#N)c(N)n3c(nc4ccccc43)c2C#N)ccc1OCC#N	n	69.0
COc1cc(OC)cc(C(=O)N2CCN(C(=O)c3ccc(-c4ccccc4)cc3)CC2)c1	n	n
COc1cc(Br)c(/C=C2/C(=O)N(c3ccccc3)N=C2C)cc1OC	n	n
CCOC(=O)c1cnc2nc(C)ccc2c1Nc1ccc(F)c(F)c1	n	n
CC(=O)C1=C(C)NC(SCC(=O)c2cc(Cl)ccc2Cl)=C(C#N)C1c1ccco1 (stereo not drawn)	n	n
COc1cc2c(cc1OC)C(COc1ccc([N+](=O)[O-])cc1)N(C(=O)CCC1CCCCC1)CC2 (stereo not drawn)	n	n
COCCC1CCN(C(=O)c2ccc(OC)cc2C)CC1	n	n
COc1ccc(C2/C=C\CC(OCc3ccccc3)CC(=O)N2Cc2cccc(F)c2)cc1 (stereo not drawn)	n	100
SMILES	Pf apPOL inh	mHTT CaM bind
CCCCOc1ccc(-c2[nH]ncc2Oc2ccccc2)c(O)c1	n	93
CC(O)(C#CCN1CCCCC1)c1ccccc1 (stereo not drawn)	n	n
COc1ccc(CC(=O)N2CCc3c(c(C(=O)NCc4ccccc4)nn3C)C2)cc1	n	61
O=C1C(=O)N(CCN2CCCCC2)c2ccccc21	n	n
Cc1ccc(-n2c(CN3CCN(C(=O)Nc4cccc(C)c4)CC3)nc3cccnc32)cc1	n	n
CCOc1ccc(S(=O)(=O)N=C2C=C(Nc3ccccc3)C(=O)c3ccccc32)cc1	n	90
O=C(NN=Cc1cc(Br)ccc1O)c1ccccc1Oc1ccccc1	n	x
CCOc1ccc(C(O)=C2C(=O)C(=O)N(c3nnc(C)s3)C2c2ccc([N+](=O)[O-])cc2)cc1 (stereo not drawn)	n	n
CCOc1ccc(NC(=O)c2cccc3ccccc23)c([N+](=O)[O-])c1	n	63.1
c1ccc(Nc2nc(N3CCCC3)nc(N3CCNCC3)n2)cc1	n	n
COc1ccc(C(=O)N2CCc3c(c(C(=O)NCc4ccccc4)nn3C)C2)cc1OC	n	75
O=C1NC(=O)N(c2ccccc2F)C(=O)/C1=C/c1cn(CC(=O)N2CCCCC2)c2ccccc12	n	59
CCc1ccc(C(c2ccc(CC)o2)c2cc3c(cc2[N+](=O)[O-])OCO3)o1	n	84.0
CCN(CC)C(=NS(=O)(=O)c1cc(C)ccc1C)c1ccccc1	n	n
CC(=O)Nc1ccc(NC(NC(=O)c2cccs2)C(=O)c2ccccc2)cc1 (stereo not drawn)	n	n
c1ccc(CSc2nnc3ccc(-c4ccccn4)nn23)nc1	n	n
CCOC(=O)[C@]12Cc3c(cc(OC)c(OC)c3OC)[C@H]1N(CCC(=O)OC)C(=O)c1cc(OC)ccc12	n	n
CC(C)c1csc(C2CCCN(C(=O)C(C)(C)C)C2)n1 (stereo not drawn)	n	n
Nc1ccc(Nc2nc(-c3ccccc3)cs2)cc1	n	97
COc1ccc(-n2nc3c(c2NC(=O)c2ccc(Br)cc2)CSC3)cc1	n	n
Cc1cccc(NC(=O)CSc2cn(CCNC(=O)c3ccc(F)cc3)c3ccccc23)c1	n	n
COc1ccc(Br)cc1C(=O)Nc1cccc([N+](=O)[O-])c1	n	n
O=C(O)C1C2C=CC(O2)C1C(=O)Nc1ccc2c(c1)OCCO2 (stereo not drawn)	n	n
Cc1cc(F)ccc1NC(=O)c1cc2n(n1)CCCN(Cc1ccccc1)C2=O	n	n
O=C(Nc1c2c(nn1-c1ccccc1)CSC2)c1cccs1	n	n
CCC(=O)N1c2ccc(S(=O)(=O)NCc3ccccc3)cc2CC1C (stereo not drawn)	n	n
